Source: PubChem BioAssay
Inconclusive results are not listed. The source made the active and inactive calls. Cut-off read from the data, not from the text of the source, unless noted: active = inhibition above about 80%; inactive = the rest.

How the values were obtained:
[1] = growth inhibition of DIPG glioma cells, dose response, cell-based, SU-DIPG-XVII, MIPE5.0, CellTiter-Glo, qHTS (AID 1347060; cut-off not given, nearly all actives have AC50 up to about 26 µM;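 for AC50: cells exposed to compound for 48 hours before viability readout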); conditions: SU-DIPG-XVII viability, CellTiter-Glo ATP luminescence
[2] = JHH-DIPG-1 glioma cell viability, MIPE5.0 library, CellTiter-Glo luminescence, qHTS (AID 1347067; cut-off not given, nearly all actives have AC50 up to about 26 µM;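 note: cells exposed to compound for 48 hours before readout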); conditions: JHH-DIPG-1 glioma viability, CellTiter-Glo ATP luminescence
[3] = SU-DIPG-XXV glioma cell viability, MIPE5.0 library, qHTS (AID 1347068; cut-off not given, nearly all actives have IC50 up to about 30 µM;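 for IC50: cells exposed to compound for 48 hours before viability readout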)
[4] = sensitizers of A549 cells to miR-34 induction, primary screen, imaging, A549 dox-inducible miR-34, nuclei and caspase counts (AID 1347080;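 active = compounds whose cell count with miR-34 switched on is under 0.7 times the count with it off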); conditions: A549 miR-34 inducible, Hoechst nuclei count, 48 h
[5] = modifiers of HSF1 nuclear foci, imaging, Selleck Cancer Library (AID 1347162; in the data active = plate-normalised HSF1 focus index below about 0.46); conditions: human cells, at 10 µM; SSMD: measured here: HSF1 foci SSMD mean; cell count: measured here: cell number; plate-normalised HSF1 focus index: stronger effect = lower value
[6] = survival rescue of mitochondrial mutant cells in low glucose, primary screen, MELAS cybrids, Rieske KO mouse fibroblasts, CellTiter-Glo (AID 1508586;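 active = mean z-score across replicates of 1.96 or higher in either the MELAS or the Rieske mutant cell line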;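 note: z relative to plate mean and SD of compound and empty wells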)
[7] = LFS_MB_P medulloblastoma growth inhibition, cell-based, chromothripsis tumors, cisplatin or BGB combos (AID 1671449); conditions: LFS_MB_P medulloblastoma cells;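 note: cells exposed for 96 hours; 0% = vehicle DMSO and 100% = killing by high DMSO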
[8] = HDN33 neuroblastoma growth inhibition, cell-based, chromothripsis tumors, cisplatin or BGB combos (AID 1671450); conditions: HDN33 neuroblastoma cells, stronger effect = higher value;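 note: cells exposed to compound for four days; 0% = vehicle DMSO and 100% = cell killing by high DMSO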
[9] = ICB984 medulloblastoma cell growth inhibition, synergistic combos for chromothripsis tumors, cisplatin or BGB combos (AID 1671451; call rule not given here;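 note: cells exposed for 96 hours before readout; 0% = vehicle DMSO and 100% = killing by high DMSO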); conditions: ICB984 medulloblastoma cells, drug combinations, stronger effect = higher value
[10] = LFS_MB_1R medulloblastoma cell growth inhibition, synergistic combos for chromothripsis tumors, cisplatin or BGB combos (AID 1671452); conditions: LFS_MB_1R medulloblastoma cells, stronger effect = higher value;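 note: cells exposed for 96 hours before readout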
[11] = HTB85 osteosarcoma cell growth inhibition, synergistic combos for chromothripsis tumors, BGB or cisplatin IC20 combos (AID 1671453); conditions: HTB85 osteosarcoma cells, drug combinations, stronger effect = higher value;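 note: cells exposed for 96 hours before readout; 0% = vehicle DMSO and 100% = high DMSO killing control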
[12] = CRL2098 osteosarcoma cell growth inhibition, synergistic combos for chromothripsis tumors, BGB or cisplatin IC20 combos (AID 1671454); conditions: CRL2098 osteosarcoma cells, drug combinations, stronger effect = higher value;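 note: cells exposed for 96 h before readout; 0% = vehicle DMSO and 100% = killing by high DMSO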
[13] = HD-MB03 medulloblastoma cell growth inhibition, synergistic combos for chromothripsis tumors, BGB or cisplatin IC20 combos (AID 1671455; in the data active = inhibition above about 83%;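 note: 0% = vehicle DMSO and 100% = high DMSO as cytotoxic control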); conditions: HD-MB03 medulloblastoma cells, stronger effect = higher value
[14] = UWB1.289 ovarian carcinoma cell growth inhibition, synergistic combos for chromothripsis tumors, BGB or cisplatin combos (AID 1671456); conditions: UWB1.289 ovarian carcinoma cells, stronger effect = higher value;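 note: cells exposed to compound for four days; 0% = vehicle DMSO and 100% = killing by high DMSO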
[15] = LFS_MB_2R medulloblastoma cell growth inhibition, synergistic combos for chromothripsis tumors, cisplatin combos (AID 1671457); conditions: LFS_MB_2R medulloblastoma cells, stronger effect = higher value;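 note: cells exposed to compound for four days before readout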
[16] = MDA-MB-436 breast carcinoma cell growth inhibition, synergistic combos for chromothripsis tumors, BGB or cisplatin combos (AID 1671458; call rule not given here;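 note: cells exposed for 96 hours; 0% = vehicle DMSO and 100% = killing by high DMSO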); conditions: MDA-MB-436 breast carcinoma growth inhibition, drug combinations, stronger effect = higher value
[17] = UWB1.289_BRCA1 ovarian cancer growth, cell-based, BGB or cisplatin combinations (AID 1671459); conditions: UWB1.289 BRCA1 ovarian carcinoma, drug combinations, stronger effect = higher value
[18] = human astrocyte viability loss, single and combined drugs, cytotoxicity control for chromothriptic childhood tumor combination screen, cell-based, BGB or cisplatin IC20 combos (AID 1671460); conditions: Human astrocytes, drug combinations, stronger effect = higher value;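 note: cells exposed to compounds for 96 hours before viability readout; 0% = vehicle and 100% = killing control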
[19] = growth inhibition of BT084 medulloblastoma cells, cell-based, ICGC_MB145, cisplatin and BGB IC40 combos (AID 1671461); conditions: drug combinations, stronger effect = higher value;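 note: cells exposed to drugs for 96 hours; 0% = vehicle DMSO and 100% = high DMSO full killing control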
[20] = growth inhibition of RCMB18 medulloblastoma cells, cell-based, cisplatin and BGB IC40 combos (AID 1671462); conditions: stronger effect = higher value;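 note: cells exposed to compound for four days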
[21] = growth inhibition of CRL1545 osteosarcoma cells, cell-based, cisplatin and BGB IC20 combos (AID 1671464); conditions: stronger effect = higher value;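 note: cells exposed to compound for 96 hours before readout; 0% = vehicle DMSO and 100% = high DMSO killing control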
[22] = measured here: combination with BGB IC40, at 0.05 µM
[23] = measured here: with BGB IC20 combination, at 0.5 µM
[24] = measured here: with cisplatin IC20 combination, at 0.5 µM
[25] = measured here: combination with cisplatin, at 0.5 µM
[26] = measured here: combination with cisplatin, at 5 µM

Compound: Cn1ncnc1[C@H]1c2n[nH]c(=O)c3cc(F)cc(c23)N[C@@H]1c1ccc(F)cc1
- AC50 [1]: 742 nM (active)
- outcome [2]: inactive
- outcome [3]: inactive

Compound: Cc1onc(-c2ccc(F)cc2)c1COc1ccc(C(=O)N2CCS(=O)(=O)CC2)cn1
- outcome [1]: inactive
- outcome [2]: inactive
- outcome [3]: inactive

Compound: CC[C@H](C)[C@@H]([C@@H](CC(=O)N1CCC[C@H]1[C@H](OC)[C@@H](C)C(=O)N[C@@H](Cc1ccccc1)c1nccs1)OC)N(C)C(=O)[C@@H](NC(=O)[C@H](C(C)C)N(C)C)C(C)C
- outcome [1]: inactive
- IC50 [3]: 4.17 nM (active)

Compound: Nc1nc(OCc2cc(Br)cs2)c2[nH]cnc2n1
- outcome [1]: inactive
- outcome [3]: inactive
- fold change ([4]; stronger effect = lower value, cell number ratio, induced over uninduced): 0.799 (inactive)
- fold change ([4]; measured here: relative caspase fold change +Dox/-Dox): 0.415
- cell count ([4]; measured here: total cells with miR-34 induction, stronger effect = lower value): 7150
- cell count ([4]; measured here: total cells without miR-34 induction): 8940
- SSMD [5]: 3.47
- cell count [5]: 6820
- plate-normalised HSF1 focus index [5]: 1.21 (inactive)
- z-score ([6]; MELAS cybrid survival, CellTiter-Glo 48 h, stronger effect = higher value): -0.686 (inactive)
- z-score ([6]; Rieske KO mouse fibroblast survival, CellTiter-Glo 72 h): -2.22
- inhibition ([7]; at 0.5 µM, stronger effect = higher value): -8.6% (inactive)
- inhibition ([7]; measured here: combination with BGB IC20, at 0.005 µM): 6.06%
- inhibition ([7]; measured here: combination with BGB IC40, at 0.005 µM): -17.9%
- inhibition [7, 22]: -7.49%
- inhibition ([7]; measured here: combination with cisplatin, at 0.5 µM, stronger effect = higher value): -32.7%
- inhibition ([7]; measured here: combination with cisplatin, at 5 µM, stronger effect = higher value): 3.43%
- inhibition ([8]; BGB combo, at 5 µM): -14.7%
- inhibition ([8]; at 0.5 µM): -12.4% (inactive)
- inhibition ([8]; cisplatin combo, at 5 µM): -19.8%
- inhibition [8, 23]: -15.1%
- inhibition [8, 24]: -16.6%
- inhibition ([8]; single agent, at 5 µM): -22.4%
- inhibition ([9]; BGB IC20 combo, at 0.005 µM): -4.27%
- inhibition ([9]; BGB IC40 combo, at 0.005 µM): -37.5%
- inhibition ([9]; BGB IC40 combo, at 0.05 µM): -11.8%
- inhibition ([9]; at 0.5 µM): -22.3% (inactive)
- inhibition ([9]; cisplatin combo, at 0.05 µM): -16.3%
- inhibition ([9]; cisplatin combo, at 0.5 µM): -26.5%
- inhibition ([9]; cisplatin combo, at 5 µM): -13.8%
- inhibition ([9]; measured here: 5 uM single agent, at 5 µM): 4.33%
- inhibition ([10]; at 0.5 µM): -20.5% (inactive)
- inhibition [10, 22]: -27%
- inhibition [10, 25]: -33.3%
- inhibition [10, 26]: -35.3%
- inhibition ([11]; at 0.5 µM): -18.8% (inactive)
- inhibition ([11]; measured here: with BGB IC20, at 0.5 µM): -10.7%
- inhibition ([11]; measured here: with BGB IC20, at 5 µM): -21.3%
- inhibition ([11]; measured here: with cisplatin IC20, at 0.5 µM): -23.3%
- inhibition ([11]; measured here: with cisplatin IC20, at 5 µM): -10.7%
- inhibition ([11]; single agent, at 5 µM): -17.4%
- inhibition ([12]; at 0.5 µM): -32.8% (inactive)
- inhibition ([12]; measured here: combination with BGB at IC20, at 0.5 µM): -25.4%
- inhibition ([12]; measured here: combination with cisplatin at IC20, at 0.5 µM): -22.4%
- inhibition ([13]; at 0.5 µM): -4.96% (inactive)
- inhibition ([13]; measured here: combo with BGB at IC20, at 0.5 µM): -7.38%
- inhibition ([13]; measured here: combo with cisplatin at IC20, at 0.5 µM): -2.87%
- inhibition ([14]; at 0.5 µM): 7.84% (inactive)
- inhibition ([14]; measured here: inhibition with BGB combination, at 0.05 µM): -1.57%
- inhibition ([14]; measured here: inhibition with cisplatin combination, at 0.05 µM): -17.8%
- inhibition ([15]; at 0.5 µM): 18.8% (inactive)
- inhibition [15, 25]: -4.84%
- inhibition [15, 26]: 6.55%
- inhibition ([16]; at 0.5 µM): -3.23% (inactive)
- inhibition ([16]; measured here: BGB combination, at 0.5 µM): 4.51%
- inhibition ([16]; measured here: BGB combination, at 5 µM): 3.71%
- inhibition ([16]; measured here: cisplatin combination, at 0.5 µM): -3.58%
- inhibition ([16]; measured here: cisplatin combination, at 5 µM): 5.35%
- inhibition ([17]; BGB combination, concentration series, at 5 µM): -10.7%
- inhibition ([17]; at 0.5 µM): -6.34% (inactive)
- inhibition ([17]; cisplatin combination, concentration series, at 5 µM): 8.18%
- inhibition ([18]; at 0.5 µM): -4.57% (inactive)
- inhibition ([18]; measured here: combo with BGB IC20, at 0.5 µM): 2.71%
- inhibition ([18]; measured here: combo with cisplatin IC20, at 0.5 µM): -8.58%
- inhibition ([19]; at 0.5 µM): -0.821% (inactive)
- inhibition ([19]; cisplatin combination, at 0.5 µM): -10.5%
- inhibition ([19]; cisplatin combination, at 5 µM): 2.83%
- inhibition ([19]; measured here: BGB IC40 combination 0.05 uM, at 0.05 µM): -9.82%
- inhibition ([19]; single agent, at 5 µM): 4.08%
- inhibition ([20]; at 0.5 µM): -7.44% (inactive)
- inhibition ([20]; cisplatin combo, at 5 µM): -2.67%
- inhibition ([20]; measured here: BGB IC40 combination, at 0.05 µM): 1.72%
- inhibition [20, 25]: -25.9%
- inhibition ([20]; single agent, at 5 µM): -0.712%
- inhibition ([21]; at 0.5 µM): -8.12% (inactive)
- inhibition [21, 23]: -32.5%
- inhibition [21, 24]: 4.06%
- inhibition ([21]; single agent, at 0.05 µM): 5.05%
- inhibition ([21]; single agent, at 5 µM): -19.6%
